Rows were chosen to be rich in hits. Some 10% of all compounds tested hit in one or more screens of this group.
BAZ2B inh – inhibitors of human BAZ2B bromodomain | Q9UIF8 | AlphaScreen BAZ2B-H3K14Ac peptide displacement | Potency, µM (doses to about 114 µM), without a hit: at the top dose activity change, negative = inhibition, actives largely listed as inhibitors | hit rate 4.4% among 360,000; further: potency means the concentration at half of the fitted maximal effect; on the % scale 0 is the no-effect control and ±100 the full control effect; nearly all actives have a fitted effect of over 60% in size
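In this displacement format the biotinylated H3(5-23) peptide acetylated at Lys14 serves as ligand at 50 nM, with BAZ2B at 50 nM in PBS pH 7.4 containing 0.01% Tween-20. Donor and acceptor beads are 10 ug/mL final.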
HP1b binding inh – blocks HP1-beta chromodomain binding to methylated histone tails. P83916. AlphaScreen HP1-beta / biotin-H3K9me3 peptide binding. Potency, µM (series often up to 114 µM), without a hit: top-dose activity change, negative = inhibition, hits mostly inhibitors. hit rate 0.56% among 390,000; further: potency means the concentration at half of the fitted maximal effect; nearly all actives have a fitted effect of over 70% in size
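Compound inhibition of the preformed complex between 50 nM HP1-beta and 50 nM biotinylated H3K9me3 peptide was read by AlphaScreen. Buffer was PBS pH 7.4 with 0.01% Tween-20. Incubations ran 30 min at room temperature, with 10 ug/mL donor/acceptor beads.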
CtBP-E1A inh – inhibitors of CtBP/E1A interaction; AlphaScreen GST-E1A/His-CtBP binding, 1536-well; active compounds read low; activity change, % (test concentration not listed); hit rate 0.49% among 340,000; AID 651724; in the data active means activity change below about -65%; inconclusive means mostly about -30% to -63%; further: on the % scale 0 is the no-effect control and ±100 the full control effect
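Protein mix (5X: 125 nM each GST-E1A, His-CtBP) was incubated with pinned compound 2 h at 37 deg C in dark, in 50 mM Tris pH 8.0 buffer with 300 mM NaCl. Glutathione donor and nickel acceptor beads followed; AlphaScreen signal read after 1 h.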
Six1-Eya2 blk – blocks human Six1 binding to Eya2. hit rate 0.56% among 360,000. AlphaScreen GST-Six1/His-Eya2 binding, biochemical; active compounds read low. activity change, % (no concentration beside the values); in the data active means activity change below about -65%; inconclusive means mostly about -30% to -63%; further: on the % scale 0 is the no-effect control and ±100 the full control effect
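GST-Six1 + His-Eya2 (5X stock: 250/500 nM); Tris pH 8.0, 300 mM NaCl, 0.05% BSA, 0.02% Tween 20; GSH donor/Ni acceptor beads; 1 h 37 °C dark; AlphaScreen readout.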
JMJD2A Tudor inh – blocks the human JMJD2A Tudor domain. O75164. Potency, µM (highest dose often 114 µM), for the others: at the highest dose activity change, negative = inhibition, hits mostly inhibitors. AlphaScreen JMJD2A-Tudor / H3K4me3 peptide binding. hit rate 4.4% among 390,000; further: potency means the concentration at half of the fitted maximal effect; on the % scale 0 is the no-effect control and ±100 the full control effect; nearly all actives have a fitted effect of over 50% in size
Target sequence (O75164 whole entry, looked up, the tested form may be a part): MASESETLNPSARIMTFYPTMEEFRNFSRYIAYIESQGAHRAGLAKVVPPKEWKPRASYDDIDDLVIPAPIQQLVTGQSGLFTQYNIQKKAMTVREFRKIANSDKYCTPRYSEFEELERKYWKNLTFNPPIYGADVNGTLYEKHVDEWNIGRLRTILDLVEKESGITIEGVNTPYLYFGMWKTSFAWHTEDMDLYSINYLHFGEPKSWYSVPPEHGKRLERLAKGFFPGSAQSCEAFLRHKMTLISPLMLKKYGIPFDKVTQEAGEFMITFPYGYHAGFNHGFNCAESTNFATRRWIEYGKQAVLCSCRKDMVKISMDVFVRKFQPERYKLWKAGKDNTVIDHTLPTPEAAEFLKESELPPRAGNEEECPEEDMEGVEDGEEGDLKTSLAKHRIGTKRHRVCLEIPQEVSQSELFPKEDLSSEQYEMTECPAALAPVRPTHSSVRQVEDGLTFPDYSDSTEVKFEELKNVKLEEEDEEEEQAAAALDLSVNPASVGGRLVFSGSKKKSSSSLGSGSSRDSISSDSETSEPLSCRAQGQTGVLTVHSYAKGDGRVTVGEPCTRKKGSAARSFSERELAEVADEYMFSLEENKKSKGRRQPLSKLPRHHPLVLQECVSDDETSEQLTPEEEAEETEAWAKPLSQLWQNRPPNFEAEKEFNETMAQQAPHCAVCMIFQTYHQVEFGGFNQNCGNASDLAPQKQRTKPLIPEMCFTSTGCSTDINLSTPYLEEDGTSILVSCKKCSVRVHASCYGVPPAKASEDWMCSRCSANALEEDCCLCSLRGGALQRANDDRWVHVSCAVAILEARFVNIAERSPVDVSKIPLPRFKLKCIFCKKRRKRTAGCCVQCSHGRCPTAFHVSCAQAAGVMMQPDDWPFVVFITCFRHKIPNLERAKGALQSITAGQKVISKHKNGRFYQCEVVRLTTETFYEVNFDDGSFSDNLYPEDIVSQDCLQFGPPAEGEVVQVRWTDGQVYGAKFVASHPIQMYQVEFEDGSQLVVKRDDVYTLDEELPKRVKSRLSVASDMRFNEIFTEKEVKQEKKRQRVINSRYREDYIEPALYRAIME
G9a block – inhibitors of human histone lysine methyltransferase G9a. Q96KQ7. G9a H3K9 monomethylation, AlphaScreen, 2 h. Potency, µM (highest dose often 102 µM), for inactives: at the highest dose activity, negative = inhibition, usual class: inhibitors. hit rate 8.8% among 350,000; further: potency means the concentration at half of the fitted maximal effect; on the % scale 0 is the no-effect control and ±100 the full control effect; nearly all actives have a fitted effect of over 75% in size
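Readings reflect AlphaScreen signal from monomethyl-H3K9 antibody detection. HMT at 20 nM; substrate b-H3K9 500 nM; cofactor SAM 20 uM; 2 h RT reaction; compounds tested as titrations in qHTS with 15 min preincubation.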
The depositor's hits bear a star; u = inconclusive; x = no result shown; ! = a repeat was not active; [ ] = remark or other dose. Unless noted, the call rests on the fitted dose curve; in most records, active means well fitted inhibition curve with a large enough effect; inconclusive means small, poorly fitted or top-dose-only effect; inactive means no such curve, though single readings can be large or run the other way.

SMILES	BAZ2B inh	HP1b binding inh	CtBP-E1A inh	Six1-Eya2 blk	JMJD2A Tudor inh	G9a block
CCCOc1ccc2c(c1)C(=NN=C(N)N)c1cc(OCCC)ccc1-2	40µM*	u	u	-21	28µM*	u
Cc1ccc(C)c(N2CCN(CCCNC(=O)C3COc4ccccc4C3)CC2)c1 (centres undefined)	-27%	11%[57 µM]	x	x	-32%	12%[59 µM]
Cc1ccc(S(=O)(=O)N(C)C)cc1NC(=O)COC(=O)CNC(=O)c1cccs1	12%	10%	-13	6	-6%	-36%
CCOC(=O)c1c(C)[nH]c(C)c1C(=O)CN1C(=O)NC2(CCCCCC2)C1=O	9%	20%	x	0	-16%	22µM*
O=C(NN1C(=O)/C(=C/c2cccs2)SC1=S)c1ccccc1	11%	35%	2	-16	-6%	7%[59 µM]
COc1ccc(-c2nnc3n2N=C(c2ccc(OC)c(OC)c2)CS3)c(OC)c1	x	x	x	x	-15%	x
CCOC(=O)c1c(C)n(C(=O)c2ccco2)c(=O)n1C(=O)c1ccco1	-4%	26%	7	3	-32%	56µM*
Cc1ccc2c(c1)N(CC(=O)N1CCCCC1C)C(=O)CO2 (centres undefined)	-3%	-7%	6	7	-16%	12%
CC1=NS(=O)(=O)c2cc(Cl)ccc2N1	5%	25%	5	1	-6%	2.8µM*!
CC(C)Cn1c(=S)[nH]c2cc(Cl)ccc21	-32%	u	-13	-6	-14%	6.3µM*
O=c1oc2ccc3ccccc3c2cc1-c1nnc(Nc2ccc(Cl)cc2Cl)s1	-1%	19%	x	x	-13%	4%[59 µM]
OC1CCN(Cc2ccc3ccccc3c2)CC1	u	u	9	1	3.5µM*	11µM*
CC(Sc1nnc(-c2ccccc2F)n1C1CC1)C(=O)NCc1ccco1 (centres undefined)	-5%	34%	x	-2	-9%	-5%[59 µM]
O=C(OC1CC2CC1[C@H]1CCCCN1C2=O)N1CCN(C(=O)c2ccccc2)CC1 (some centres undefined)	x	x	4	-1	x	x
COc1cccc(-n2c(-c3cccc(S(=O)(=O)N(C)C)c3)n[nH]c2=S)c1	x	14%	9	-1	8.9µM*	2.5µM*
O=C(NCC(c1ccco1)N1CCCC1)c1ccc(Cl)c(S(=O)(=O)N2CCc3ccccc32)c1 (centres undefined)	u	-29%	u	-11	u	0%[12.7 µM]
CCOC(=O)CC(NC(=O)CCc1c(C)nc2c(c(C)nn2-c2ccc(C)c(C)c2)c1C)c1ccc(C)cc1 (centres undefined)	-3%	34%	x	x	-15%	-35%[59 µM]
Cc1nnc(NC(=O)c2ccc(S(=O)(=O)N3CCc4ccccc4C3)cc2)o1	79µM*	39%	-30	-10	-30%	-25%
O=C(O)C(=O)/C(=C\c1ccc([N+](=O)[O-])cc1)c1ccc2ccccc2n1	u	1%	x	0	u	35µM*
Cc1nc(N2CCN(C)CC2)c2sc(=S)n(-c3ccccc3)c2n1	-2%	38%	-1	0	6%	40µM*
NC(=O)CC(NC(=O)Cc1ccc(Br)cc1)c1ccc(NCCN2CCCC2)c([N+](=O)[O-])c1 (centres undefined)	-5%	34%	1	3	-14%	x
O=C(CN1C(=O)NC2(CCCc3ccccc32)C1=O)N1CCCCC1 (centres undefined)	8%	11%	5	8	-6%	50µM*
CSc1nc(O)c(C(c2cccc([N+](=O)[O-])c2)c2c(O)nc(SC)[nH]c2=O)c(=O)[nH]1	u	37%	2	-5	-14%	28µM*
COc1ccc(C2(CNC(=O)c3cccc([N+](=O)[O-])c3)CCOCC2)cc1OC	10%	0%	-1	10	56µM*	-4%[59 µM]
Cc1cccc(C)c1NC(=O)C(c1ccnc2ccccc12)N1CCN(CCN(C)C)CC1 (centres undefined)	x	x	-1	9	x	x
SMILES	BAZ2B inh	HP1b binding inh	CtBP-E1A inh	Six1-Eya2 blk	JMJD2A Tudor inh	G9a block
COc1cc(OC)c(OC)cc1CN1CCN(Cc2ccc(SC)cc2)CC1	40µM*	u	x	-3	20µM*	3.2µM*
Cc1nc2ccccc2c(=O)n1/N=C/c1ccc(O)c(O)c1O	u	u	x	-25	14µM*	1.3µM*
Cc1nc2nc(CC(=O)O)[nH]n2c(=O)c1[N+](=O)[O-]	-16%	20%	5	-2	18µM*	-12%[12.7 µM]
O=C(Cn1c(=O)n(Cc2ccco2)c(=O)c2c3c(sc21)CCCCC3)Nc1ccccc1	50µM*	-29%	-9	-10	32µM*	x
Cc1onc(-c2ccccc2)c1C(=O)NC(=S)NNC(=O)c1ccncc1	2%	5%	8	-6	-13%	4%[59 µM]
CC(C)n1c(SCC(=O)N2CCCCC2)nc2c1c(=O)n(C)c(=O)n2C	7%	49%	-3	-1	-1%	1%
COCC(=O)N1C[C@H](C)[C@H](OC)CN(C)C(=O)c2cc(NC(=O)Nc3cccc(F)c3)ccc2OC[C@@H]1C	x	x	3	-1	x	x
O=C(NCCc1csc(-c2cccnc2)n1)c1ccc(Br)o1	2%	56%	u	-26	-18%	20µM*
CC(C)C[C@@H](CNCC(=O)[C@H](Cc1ccccc1)NC(=O)c1[nH]cnc1C(=O)N[C@@H](C)CN)NC(=O)c1nc[nH]c1C(=O)N[C@@H](CC(=O)O)C(=O)O	x	55%	-13	-11	u	x
CCC(C)N(C(=O)CSc1nc2ccc(OC)cc2[nH]1)C1CCS(=O)(=O)C1 (centres undefined)	8%	19%	3	5	-9%	40µM*
Cc1ccc(S(=O)(=O)N2CCN(c3cc(-c4cccs4)nc4ccccc34)CC2)cc1	x	-1%	x	x	-16%	x
O=C(CSc1nc(-c2ccccc2)cc(=O)[nH]1)Nc1ccc(F)c(F)c1	30%	31%	5	1	-6%	7%
CC(C)C(=O)Nc1ccc2nc(SCCOc3ccccc3)sc2c1	-13%	12%	x	x	-12%	5%[59 µM]
Cc1ccc(C2C=C(c3ccc(Cl)cc3)Nc3nc(NC(=O)c4ccco4)nn32)cc1 (centres undefined)	50µM*	34%	x	x	79µM*	32µM*
COc1ccc([C@H]2CC(=O)C[C@@H](CCn3cc(-c4ccccn4)nn3)O2)cc1	x	x	-11	-20	x	x
O=C(c1cc([N+](=O)[O-])cc([N+](=O)[O-])c1)N(Cc1nnc(-c2ccccc2Cl)o1)C1CC1	-30%	15%	-1	-2	u	u
O=C(CCN1CCN(c2ccc([N+](=O)[O-])cc2)CC1)c1ccc(Cl)cc1	u	3%	1	5	u	14µM*
COc1cc(/C=C2/SC(=S)N(Cc3ccccc3)C2=O)ccc1OS(C)(=O)=O	u	-26%	-21	-20	u	13µM*
NC(Cc1cccc2nsnc12)C(=O)O (centres undefined)	-5%	5%	-1	0	7.1µM*	u
CCCOc1ccc(/C=C/C(=O)Nc2sc(C)c(C)c2C(=O)OCC)cc1OC	-9%	u	x	x	79µM*	3.2µM*
N#CCSc1nc2c(cc1C#N)CCCC2	8%	42%	-6	3	9%	25µM*
